Measurements reported in paper PMC7862700, “An all-to-all approach to the identification of sequence-specific readers for epigenetic DNA modifications on cytosine”.

Assays:
Experiment in all cases: DAPPL (digital affinity profiling via proximity ligation, sequencing); 10 mM Tris-HCl pH 7.5, 50 mM NaCl, 1 mM DTT, 4% glycerol, room temperature, 30 min; GST-TFs on glutathione beads, 16-mer random dsDNA library, 0.1% formaldehyde crosslink after washing; high values mean tight binding
Conditions in all cases: protein: recombinant; tags: N-terminal GST; dsDNA, one strand shown
ERF = molecular target: T1, ERF (Homo sapiens, UniProt P50548 1-548)
T1 sequence: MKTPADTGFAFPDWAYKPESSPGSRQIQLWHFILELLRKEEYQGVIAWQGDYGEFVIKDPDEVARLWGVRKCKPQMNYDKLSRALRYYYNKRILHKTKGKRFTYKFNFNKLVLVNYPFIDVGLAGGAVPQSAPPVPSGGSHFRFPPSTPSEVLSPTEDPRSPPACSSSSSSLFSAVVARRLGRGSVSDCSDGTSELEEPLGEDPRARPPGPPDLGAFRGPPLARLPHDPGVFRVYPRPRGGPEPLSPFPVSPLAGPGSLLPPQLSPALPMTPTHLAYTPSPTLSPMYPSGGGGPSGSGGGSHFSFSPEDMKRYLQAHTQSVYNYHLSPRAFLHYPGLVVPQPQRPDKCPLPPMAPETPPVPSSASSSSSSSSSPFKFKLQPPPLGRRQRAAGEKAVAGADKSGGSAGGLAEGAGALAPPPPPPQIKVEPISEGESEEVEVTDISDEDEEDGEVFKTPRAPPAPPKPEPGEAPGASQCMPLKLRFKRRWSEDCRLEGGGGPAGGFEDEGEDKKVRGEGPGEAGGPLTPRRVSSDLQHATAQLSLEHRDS
Procedure, shortened: (§1)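 The binding signal reported is, for every hexamer, its read frequency for a factor over its read frequency for the tag-only sample. Reads came from pools of yeast-expressed, GST-fused human transcription factors on glutathione beads, barcoded with DNA and mixed with that sample, which were incubated with 200 nmole of a random double-stranded 16-mer DNA library in Tris/NaCl/DTT/glycerol buffer at room temperature for 30 min. After washing, the pools were crosslinked with 0.1% formaldehyde, proximity-ligated with BsaI/T4 ligase for 1 h at 37 °C, PCR-amplified and sequenced on an Illumina NextSeq500.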

ETV3L = molecular target: T2, ETV3L (Homo sapiens, UniProt Q6ZN32 1-361)
T2 sequence: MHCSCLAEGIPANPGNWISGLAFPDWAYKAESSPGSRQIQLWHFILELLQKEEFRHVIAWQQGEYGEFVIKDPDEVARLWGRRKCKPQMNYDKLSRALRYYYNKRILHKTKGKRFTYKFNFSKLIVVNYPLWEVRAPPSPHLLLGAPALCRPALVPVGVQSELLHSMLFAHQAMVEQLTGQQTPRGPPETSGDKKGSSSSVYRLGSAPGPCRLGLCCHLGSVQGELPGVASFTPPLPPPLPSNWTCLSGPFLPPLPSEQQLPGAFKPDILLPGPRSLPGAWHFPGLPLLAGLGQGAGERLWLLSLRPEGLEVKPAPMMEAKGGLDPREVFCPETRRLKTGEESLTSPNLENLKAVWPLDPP
Procedure, shortened: as §1

ETS2 = molecular target: T3, ETS2 (Homo sapiens, UniProt P15036 1-469)
T3 sequence: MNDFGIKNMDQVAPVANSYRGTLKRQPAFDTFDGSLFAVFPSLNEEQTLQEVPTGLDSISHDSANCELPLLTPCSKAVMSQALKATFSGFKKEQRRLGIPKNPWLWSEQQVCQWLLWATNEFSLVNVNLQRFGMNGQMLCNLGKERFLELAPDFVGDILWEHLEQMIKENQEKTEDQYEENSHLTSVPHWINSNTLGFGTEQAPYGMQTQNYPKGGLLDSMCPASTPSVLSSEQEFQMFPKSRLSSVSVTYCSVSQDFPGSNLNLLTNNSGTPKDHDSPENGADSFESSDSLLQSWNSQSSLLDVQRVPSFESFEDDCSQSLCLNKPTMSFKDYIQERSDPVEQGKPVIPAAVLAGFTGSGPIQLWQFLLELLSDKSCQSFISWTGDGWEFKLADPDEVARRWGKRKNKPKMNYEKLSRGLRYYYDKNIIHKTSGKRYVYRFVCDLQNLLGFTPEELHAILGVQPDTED
Procedure, shortened: as §1

SPDEF = molecular target: T4, SPDEF (Homo sapiens, UniProt O95238 1-335)
T4 sequence: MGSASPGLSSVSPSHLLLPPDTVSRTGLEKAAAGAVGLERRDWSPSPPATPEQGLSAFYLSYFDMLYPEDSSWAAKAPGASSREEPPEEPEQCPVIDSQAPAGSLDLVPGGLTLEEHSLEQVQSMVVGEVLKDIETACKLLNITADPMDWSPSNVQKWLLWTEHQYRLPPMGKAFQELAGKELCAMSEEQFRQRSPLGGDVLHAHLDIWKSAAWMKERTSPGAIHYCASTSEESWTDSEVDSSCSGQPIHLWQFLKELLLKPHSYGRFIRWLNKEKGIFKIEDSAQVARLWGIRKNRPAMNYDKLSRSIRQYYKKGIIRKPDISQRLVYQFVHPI
Procedure, shortened: as §1

ELF5 = molecular target: T5, ELF5 (Homo sapiens, UniProt Q9UKW6-2 1-255)
T5 sequence: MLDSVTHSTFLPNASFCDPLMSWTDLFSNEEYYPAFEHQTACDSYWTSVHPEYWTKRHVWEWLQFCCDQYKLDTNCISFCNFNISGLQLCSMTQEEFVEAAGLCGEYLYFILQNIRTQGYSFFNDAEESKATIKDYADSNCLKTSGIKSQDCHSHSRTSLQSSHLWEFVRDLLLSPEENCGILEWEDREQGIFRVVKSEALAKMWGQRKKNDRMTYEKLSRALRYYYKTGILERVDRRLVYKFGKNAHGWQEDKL
Procedure, shortened: as §1

ETV3 = molecular target: T6, ETV3 (Homo sapiens, UniProt P41162-2 1-143)
T6 sequence: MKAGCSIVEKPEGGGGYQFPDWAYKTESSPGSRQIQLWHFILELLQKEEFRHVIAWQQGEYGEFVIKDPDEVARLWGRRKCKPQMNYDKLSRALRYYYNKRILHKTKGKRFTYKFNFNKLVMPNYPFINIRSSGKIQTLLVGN
Procedure, shortened: as §1

ETV6 = ETV6 (Homo sapiens, UniProt P41212 1-452)
Procedure, shortened: as §1

ETV7 = molecular target: T7, ETV7 (Homo sapiens, UniProt Q9Y603 1-341)
T7 sequence: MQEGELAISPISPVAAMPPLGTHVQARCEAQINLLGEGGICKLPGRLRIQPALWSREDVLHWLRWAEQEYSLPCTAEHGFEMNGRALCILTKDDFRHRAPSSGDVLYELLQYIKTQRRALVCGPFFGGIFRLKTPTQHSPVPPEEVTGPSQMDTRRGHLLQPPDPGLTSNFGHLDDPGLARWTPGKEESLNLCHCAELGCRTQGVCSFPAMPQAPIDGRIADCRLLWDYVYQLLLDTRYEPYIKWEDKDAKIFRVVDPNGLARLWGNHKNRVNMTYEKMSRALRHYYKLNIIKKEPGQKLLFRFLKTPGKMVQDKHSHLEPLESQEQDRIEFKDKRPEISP
Procedure, shortened: as §1

Chain of ETV6 (P41212 whole entry): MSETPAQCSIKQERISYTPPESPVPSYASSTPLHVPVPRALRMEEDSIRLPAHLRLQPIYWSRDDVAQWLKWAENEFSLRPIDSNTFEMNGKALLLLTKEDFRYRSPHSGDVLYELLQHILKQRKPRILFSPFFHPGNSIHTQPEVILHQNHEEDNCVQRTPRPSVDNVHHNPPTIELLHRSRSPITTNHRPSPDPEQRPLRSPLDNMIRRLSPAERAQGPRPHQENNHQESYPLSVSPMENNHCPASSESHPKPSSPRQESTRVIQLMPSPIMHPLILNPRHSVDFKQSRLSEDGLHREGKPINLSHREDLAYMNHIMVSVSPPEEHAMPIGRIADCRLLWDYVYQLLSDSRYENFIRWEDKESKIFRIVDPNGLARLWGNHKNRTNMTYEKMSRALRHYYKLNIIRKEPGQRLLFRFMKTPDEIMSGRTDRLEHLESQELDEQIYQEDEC

Row | Sequence | binding signal (ERF) | binding signal (ETV3L) | binding signal (ETS2) | binding signal (SPDEF) | binding signal (ELF5) | binding signal (ETV3) | binding signal (ETV6) | binding signal (ETV7)
1 | TGTGGA | 1.15 fold enrichment (6-mer frequency, TF over GST control) | 1.17 fold enrichment (6-mer frequency, TF over GST control) | 1.02 fold enrichment (6-mer frequency, TF over GST control) | 1.1 fold enrichment (6-mer frequency, TF over GST control) | 1.02 fold enrichment (6-mer frequency, TF over GST control) | 1.02 fold enrichment (6-mer frequency, TF over GST control) | 1.07 fold enrichment (6-mer frequency, TF over GST control) | 
2 | GTTATC | 1.06 fold enrichment (6-mer frequency, TF over GST control) | 1.07 fold enrichment (6-mer frequency, TF over GST control) | 1.14 fold enrichment (6-mer frequency, TF over GST control) | 1.11 fold enrichment (6-mer frequency, TF over GST control) | 1.14 fold enrichment (6-mer frequency, TF over GST control) | 1.07 fold enrichment (6-mer frequency, TF over GST control) | 1.1 fold enrichment (6-mer frequency, TF over GST control) | 
3 | GATACT | 1.22 fold enrichment (6-mer frequency, TF over GST control) | 1.22 fold enrichment (6-mer frequency, TF over GST control) | 1.09 fold enrichment (6-mer frequency, TF over GST control) | 1.17 fold enrichment (6-mer frequency, TF over GST control) | 1.06 fold enrichment (6-mer frequency, TF over GST control) | 1.06 fold enrichment (6-mer frequency, TF over GST control) | 1.07 fold enrichment (6-mer frequency, TF over GST control) | 
4 | CGCCTA | 1.15 fold enrichment (6-mer frequency, TF over GST control) | 1.25 fold enrichment (6-mer frequency, TF over GST control) | 1.19 fold enrichment (6-mer frequency, TF over GST control) | 1.15 fold enrichment (6-mer frequency, TF over GST control) | 1.18 fold enrichment (6-mer frequency, TF over GST control) | 1.2 fold enrichment (6-mer frequency, TF over GST control) | 1.14 fold enrichment (6-mer frequency, TF over GST control) | 
5 | GCTCAG | 1.18 fold enrichment (6-mer frequency, TF over GST control) | 1.16 fold enrichment (6-mer frequency, TF over GST control) | 1.06 fold enrichment (6-mer frequency, TF over GST control) | 1.09 fold enrichment (6-mer frequency, TF over GST control) | 1.01 fold enrichment (6-mer frequency, TF over GST control) | 1.1 fold enrichment (6-mer frequency, TF over GST control) | 1.13 fold enrichment (6-mer frequency, TF over GST control) | 
6 | CAACCA | 1.14 fold enrichment (6-mer frequency, TF over GST control) | 1.05 fold enrichment (6-mer frequency, TF over GST control) | 1.1 fold enrichment (6-mer frequency, TF over GST control) | 1.09 fold enrichment (6-mer frequency, TF over GST control) |  | 1.1 fold enrichment (6-mer frequency, TF over GST control) | 1.03 fold enrichment (6-mer frequency, TF over GST control) | 1.04 fold enrichment (6-mer frequency, TF over GST control)
7 | CTCGGT | 1.14 fold enrichment (6-mer frequency, TF over GST control) | 1.12 fold enrichment (6-mer frequency, TF over GST control) | 1.11 fold enrichment (6-mer frequency, TF over GST control) | 1.02 fold enrichment (6-mer frequency, TF over GST control) |  |  | 1.08 fold enrichment (6-mer frequency, TF over GST control) | 1.05 fold enrichment (6-mer frequency, TF over GST control)
8 | ATGCTG | 1.16 fold enrichment (6-mer frequency, TF over GST control) | 1.13 fold enrichment (6-mer frequency, TF over GST control) | 1.18 fold enrichment (6-mer frequency, TF over GST control) | 1.11 fold enrichment (6-mer frequency, TF over GST control) | 1 fold enrichment (6-mer frequency, TF over GST control) | 1.09 fold enrichment (6-mer frequency, TF over GST control) | 1.08 fold enrichment (6-mer frequency, TF over GST control) | 
9 | GGTCTA | 1.07 fold enrichment (6-mer frequency, TF over GST control) | 1.11 fold enrichment (6-mer frequency, TF over GST control) | 1.05 fold enrichment (6-mer frequency, TF over GST control) | 1.08 fold enrichment (6-mer frequency, TF over GST control) | 1.04 fold enrichment (6-mer frequency, TF over GST control) | 1.05 fold enrichment (6-mer frequency, TF over GST control) | 1.04 fold enrichment (6-mer frequency, TF over GST control) | 
10 | AGCTCA | 1.08 fold enrichment (6-mer frequency, TF over GST control) | 1.08 fold enrichment (6-mer frequency, TF over GST control) | 1.13 fold enrichment (6-mer frequency, TF over GST control) | 1.08 fold enrichment (6-mer frequency, TF over GST control) |  | 1.15 fold enrichment (6-mer frequency, TF over GST control) | 1.1 fold enrichment (6-mer frequency, TF over GST control) | 1.03 fold enrichment (6-mer frequency, TF over GST control)
11 | ATCACA | 1.04 fold enrichment (6-mer frequency, TF over GST control) | 1.05 fold enrichment (6-mer frequency, TF over GST control) | 1.09 fold enrichment (6-mer frequency, TF over GST control) | 1.05 fold enrichment (6-mer frequency, TF over GST control) |  | 1.09 fold enrichment (6-mer frequency, TF over GST control) | 1.13 fold enrichment (6-mer frequency, TF over GST control) | 
12 | AGCCCT | 1.11 fold enrichment (6-mer frequency, TF over GST control) | 1.12 fold enrichment (6-mer frequency, TF over GST control) | 1.16 fold enrichment (6-mer frequency, TF over GST control) | 1.07 fold enrichment (6-mer frequency, TF over GST control) | 1.08 fold enrichment (6-mer frequency, TF over GST control) | 1.15 fold enrichment (6-mer frequency, TF over GST control) | 1.11 fold enrichment (6-mer frequency, TF over GST control) | 
13 | ATCGTC | 1.13 fold enrichment (6-mer frequency, TF over GST control) | 1.09 fold enrichment (6-mer frequency, TF over GST control) | 1.05 fold enrichment (6-mer frequency, TF over GST control) | 1.05 fold enrichment (6-mer frequency, TF over GST control) | 1.07 fold enrichment (6-mer frequency, TF over GST control) | 1.06 fold enrichment (6-mer frequency, TF over GST control) | 1.06 fold enrichment (6-mer frequency, TF over GST control) | 
14 | CCACAA | 1.24 fold enrichment (6-mer frequency, TF over GST control) | 1.26 fold enrichment (6-mer frequency, TF over GST control) | 1.23 fold enrichment (6-mer frequency, TF over GST control) | 1.14 fold enrichment (6-mer frequency, TF over GST control) | 1.18 fold enrichment (6-mer frequency, TF over GST control) | 1.12 fold enrichment (6-mer frequency, TF over GST control) | 1.18 fold enrichment (6-mer frequency, TF over GST control) | 
15 | TGTGCA | 1.21 fold enrichment (6-mer frequency, TF over GST control) | 1.06 fold enrichment (6-mer frequency, TF over GST control) | 1.16 fold enrichment (6-mer frequency, TF over GST control) | 1.14 fold enrichment (6-mer frequency, TF over GST control) |  | 1.08 fold enrichment (6-mer frequency, TF over GST control) | 1 fold enrichment (6-mer frequency, TF over GST control) | 
16 | GGATCC | 1.06 fold enrichment (6-mer frequency, TF over GST control) | 1.15 fold enrichment (6-mer frequency, TF over GST control) | 1.22 fold enrichment (6-mer frequency, TF over GST control) | 2.07 fold enrichment (6-mer frequency, TF over GST control) | 1.13 fold enrichment (6-mer frequency, TF over GST control) | 1.13 fold enrichment (6-mer frequency, TF over GST control) | 1.08 fold enrichment (6-mer frequency, TF over GST control) | 
